The full list was thinned out, with hits kept by preference.
Pf Dd2 inh: Plasmodium falciparum Dd2 growth inhibition. 120,000 compounds, 4.3% hits. Potency, µM (top dose mostly 28.9 µM), without a hit: at the highest dose activity, negative = inhibition, most hits filed as inhibitors. P. falciparum Dd2 growth, SYBR Green, 72 h; active means well fitted inhibition curve with a large enough effect;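 further: plate controls were DMSO vehicle for no effect and reference drug for full effect; nearly all actives have a fitted effect of over 65% in size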
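Readout: SYBR Green fluorescence, 485 nm excitation, 535 nm emission, after ~16 h lysis at 37C. Before that, Dd2-infected red cells (2.5% hematocrit) grew 72 h with compound, 29 uM top final concentration.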
* marks the source's active call; other numbers are inactive results; i = inactive; [ ] = another dose, or the depositor's remark. Potency means the concentration at half of the fitted maximal effect.

SMILES | Pf Dd2 inh
O=C(CN1C(=O)CCc2cc(S(=O)(=O)N3CCOCC3)ccc21)NCc1ccc(Cl)cc1 | i
CCN1c2cc(C(=O)Nc3cccc(F)c3)ccc2C(=O)N2CCCCC21 (configuration not stated) | -5%
Cc1ccc(C)c(NC(=O)N2CCCC2c2nncn2-c2ccccc2)c1 (configuration not stated) | 1%
CN1CCCC2(C1)CN(Cc1cccnc1)c1ccc(C(=O)NCc3cccs3)cc12 (configuration not stated) | -8%[44.1 µM]
Cc1ccc(CN2CCC(CNC(=O)Nc3ccc(C)c(C)c3)C2)cc1 (configuration not stated) | -5%
Cc1ccccc1CN1CCCC(CCNS(=O)(=O)C2CC2)C1 (configuration not stated) | 10µM*
O=C(N[C@@H](Cn1cc(Cl)c(=O)[nH]c1=O)C(=O)O)C1CC1 | 17%[44.1 µM]
CCCN1C(=O)CC[C@H]2CN(C(=O)c3ccc(F)c(OC)c3)CC[C@H]21 | 5%
CCN1c2ccccc2-n2cccc2C12CCN(C(=O)Nc1ccccc1C(F)(F)F)CC2 | 2.8µM*
CN(Cc1cccc(-c2nn[nH]n2)c1)c1cc(C2CC(N)C2)ncn1 (configuration not stated) | -13%
COCc1ncc(C)n1CCNC(=O)c1n[nH]c(=O)c2ccccc12 | 16%
Cc1ccc(C)c(Nc2nn3c(=O)c4ccc(C(=O)NCCc5ccccc5)cc4nc3s2)c1 | 6%
CCN(CC)CCOC(=O)c1ccc(Nc2c3c(nc4ccccc24)CCC3)cc1 | 7.1µM*
COc1ccc(CC(=O)NC2CCCN(c3cc(-c4ccc(F)cc4)[nH]n3)C2)cc1OC (configuration not stated) | i
O=C(C[C@@H]1O[C@H](CNCc2cccc(Cl)c2)[C@@H](O)[C@H]1O)N1CCN(c2ccc(F)cc2)CC1 | i
CCn1ncc(N2CCCC(CC(=O)Nc3ccc(C)c(F)c3)C2)cc1=O (configuration not stated) | -13%
O=C(NC1CCCN(c2cc(-c3ccccc3)[nH]n2)C1)c1ccc2[nH]ccc2c1 (configuration not stated) | -5%
COc1ccc(-c2nc3ccccc3o2)cc1NC(=O)COc1cc(C)cc(C)c1 | i
CSc1cccc(NC(=O)O[C@@H]2CC[C@]3(C)C(CC[C@@H](O)[C@H]3CC(=O)N3CCC[C@H]3CO)[C@]2(C)CO)c1 (some centres not stated) | -18%
COc1ccc(OC)c(S(=O)(=O)N2CCCC2c2nncn2Cc2ccncc2)c1 (configuration not stated) | 8%
Cc1ccc(Cl)cc1N1CCN(C(=O)c2cnn(-c3ccc(Cl)cc3)c2C2CCNCC2)CC1 | 10µM*
CN(CCc1nc2ccc(Cl)cc2[nH]1)c1cc(C2CC(O)C2)nc(N)n1 (configuration not stated) | i
COC[C@H]1CCCN1C(=O)C[C@@H]1O[C@H](CNC(=O)Nc2ccccc2)[C@@H](O)[C@H]1O | 13%[44.1 µM]
COCCOCC(=O)N1CCOc2ccc(CN3CCc4ccccc4C3)cc2C1 | 11µM*
Cc1cc(C)n(CC(=O)N2CCC(N3C(=O)C4(CCCCC4)C3c3ccncc3)CC2)n1 (configuration not stated) | -20%
SMILES | Pf Dd2 inh
COC(=O)c1ccc(Cn2c(SCC(=O)NCc3ccccc3)nc3ccccc32)cc1 | 27%
Cc1noc(C)c1CC(=O)NC1CCc2nn(CC3CC3)c(=O)n2CC1 (configuration not stated) | 95%
CCc1c(C)sc2c1CCN(Cc1ccc(F)cc1)C2c1ccccc1 (configuration not stated) | 3.2µM*
Cc1ccc(C(=O)N2CCC(C3CCN(S(C)(=O)=O)CC3)C2)c(=O)[nH]1 (configuration not stated) | 5%
CC(C)c1nnc(C2CN(C(=O)c3cccs3)CC23CCOCC3)o1 (configuration not stated) | -11%
CC(C)N1C(=O)C2(CCCC2)C1C(=O)NCCCN1CCN(c2ccccc2)CC1 (configuration not stated) | -12%
CCO[C@H]1CN(Cc2ccc(OC)c(OCc3cccc(F)c3)c2)C[C@@H]1O | 13µM*
COCCN1C(=O)[C@H]2CN(CCC(C)C)C[C@H]2C1=O | 14%
CCOC(=O)c1ccc(N2C(=O)c3[nH]nc(-c4ccc(OCC)cc4)c3C2c2cccs2)cc1 (configuration not stated) | 2.8µM*
COc1ccc2c(c1)-c1nc(NC(=O)c3cccc(Br)c3)sc1CC2 | 10µM*
CC(NC(=O)c1cccc(Nc2nc3ccccc3n3nnnc23)c1)c1ccccc1 (configuration not stated) | 5%
Cc1oc(C(O)c2ccccc2F)nc1C(=O)N1CCN(c2ccccn2)CC1 (configuration not stated) | i
CN(CCCNC(=O)c1cc2c(=O)n(C)c3ccccc3c2s1)Cc1ccccc1 | 10µM*
CCN1CCN(c2cc(C)c3cc(NC(=O)/C=C/c4cccc(Cl)c4)ccc3n2)CC1 | 3.2µM*
O=C(CC1=CCNCC1)N(Cc1ccccn1)CC1CCCO1 (configuration not stated) | -19%
Cc1ccccc1C(=O)Nc1sc2c(c1C(=O)O)CCC(C(C)(C)C)C2 (configuration not stated) | -27%
CCC1Oc2ccc(NC(=O)Cc3ccc(F)cc3)cc2CN(Cc2ccc(Cl)cc2)C1=O (configuration not stated) | -9%
COc1ccccc1C(=O)N1CCn2c(nnc2-c2cccnc2)C1 | 27%
Cc1ccc(N2CCN(c3cc(C)nc4c(-c5ccc(Cl)cc5)c(C)nn34)CC2C)cc1 (configuration not stated) | i
O=C(NCc1cccnc1)c1ccc2nccn2c1 | 8%[44.1 µM]
Cc1ccc(-n2c(C3CCN(C(=O)c4cccc(C)c4)CC3)n[nH]c2=O)cc1 | -2%
O=C(c1ccncc1)N1CCCC(CN2CCOCC2)CC1 (configuration not stated) | -4%
O=S(=O)(Cc1ccccc1)NCc1cccnc1Oc1ccccc1 | -7%
Cc1ccc(C(=O)N2CCCCCNC(=O)[C@@H]3CCC[C@@H]32)cn1 | 8%
COc1ccccc1C(=O)Nc1ccc2ncnc(N3CCCCC3)c2c1 | i
SMILES | Pf Dd2 inh
COc1ccc(F)cc1C(=O)N1CC[C@@H]2[C@@H](CCC(=O)N2CCN)C1 | -11%
CCOc1ccc(NC(=O)c2nnn3cc(C)[nH]c(=O)c23)cc1 | 0.63µM*
COc1ccc2cc(C(=O)N3CCc4nn(C)c(=O)n4CC3)[nH]c2c1 | 21%
COc1ccc(OC)c(NC(=O)c2ccc3c(Cl)c4c(nc3c2)CCCC4)c1 | -5%
CCc1ccc(C(=O)N2CCC(c3n[nH]c(=O)n3Cc3ccc(F)cc3)CC2)cc1 | -26%
CC(=O)NC1(C)CCN(Cc2ccccc2-c2ccccc2Oc2ccccc2)C1 (configuration not stated) | 5µM*
CCOC(=O)c1ccc(NC(=O)Cn2cc(C(=O)c3cccs3)c3ccccc32)cc1 | -4%
C=CCC1(CO)CCCN(Cc2nc(C)cc(-c3ccccc3)n2)C1 (configuration not stated) | 8.9µM*
CN1CCc2c(sc(NC(=O)CSc3ccc(F)cc3)c2-c2nc3ccccc3s2)C1 | 13µM*
CCCCN1C(=O)C(O)(c2c(C)[nH]c3ccccc23)c2cc(Br)ccc21 (configuration not stated) | 11µM*
O=Cc1cccc(-c2ccc(F)cc2F)c1 | -11%[44.1 µM]
CCOC(=O)c1nc(Nc2ccc(OC)cc2)c2ccccc2n1 | 20%
N#Cc1ccc(-c2nc(C3CC(=O)N(c4ccc(F)cc4)C3)no2)cc1 (configuration not stated) | -19%
Cc1cc2cccc(C(=O)N3CCc4nc(-c5cn[nH]c5)[nH]c4C3)c2o1 | -5%
O=C1c2c(nc(COc3cccc(Cl)c3)n2Cc2ccccc2)NCCN1CC1CC1 | -30%[44.1 µM]
O=C(Nc1cnc(-c2ccc(C(F)(F)F)cc2)nc1)C1CCOC1 (configuration not stated) | i

Screens as filed in PubChem.
